According to PubChem BioAssay AID1159580 (chemical genetic matrix, 2015):
The whole screen tested about 5,500 compounds, of which about 2,000 (36%) were called active. Not shown: some 18% with an inconclusive outcome. No stated cut-off is given here; in the data, active means normalized growth mostly below about 0.91 (no sharp cut-off); inconclusive means no clear call, values can overlap the other calls; inactive means mostly above about 0.92. The list shows a part of the results.

Test: chemical genetic growth profiling, strain panel (AID 1159580);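 further: tested at 20 µM; growth read once vehicle control cultures reached saturation at 30 °C; 1 = growth at the plate median or of vehicle wells; lower values mean less growth of the strain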
Details: growth OD

Measured: normalized growth

CC(C)=CCC[C@](C)(O)C1CC=C(C)CC1 (some centres not stated)
inactive: S. cerevisiae deletion strains, locus YJR043C, strain POL32, active compounds read low 1.01 | S. cerevisiae deletion strains, locus YJR066W, strain TOR1, active compounds read low 0.953 | S. cerevisiae deletion strains, locus YKL009W, strain mrt4, active compounds read low 0.962 | S. cerevisiae deletion strains, locus YKL068W, active compounds read low 1.01 | S. cerevisiae deletion strains, locus YKL085W, strain MDH1 (second series), active compounds read low 0.991 | S. cerevisiae deletion strains, locus YKL085W, strain MDH1, active compounds read low 0.991 | S. cerevisiae deletion strains, locus YKL160W, strain elf1, active compounds read low 1 | S. cerevisiae deletion strains, locus YKR001C, strain vps1, active compounds read low 0.902 | S. cerevisiae deletion strains, locus YKR026C, strain gcn3, active compounds read low 0.976 | S. cerevisiae deletion strains, locus YKR091W, strain srl3, active compounds read low 0.98 | S. cerevisiae deletion strains, locus YLL001W, strain dnm1, active compounds read low 0.992 | S. cerevisiae deletion strains, locus YLL026W, active compounds read low 0.992 | S. cerevisiae deletion strains, locus YLL041C, strain sdh2, active compounds read low 0.997 | S. cerevisiae deletion strains, locus YLR027C, strain aat2, active compounds read low 0.969 | S. cerevisiae deletion strains, locus YLR039C, strain RIC1, active compounds read low 0.964 | S. cerevisiae deletion strains, locus YLR058C, strain SHM2, active compounds read low 1.03 | S. cerevisiae deletion strains, locus YLR102C, strain apc9, active compounds read low 0.986 | S. cerevisiae deletion strains, locus YLR113W, strain HOG1, active compounds read low 1.02 | S. cerevisiae deletion strains, locus YLR221C, strain rsa3, active compounds read low 0.982 | S. cerevisiae deletion strains, locus YLR258W, strain gsy2, active compounds read low 0.978 | S. cerevisiae deletion strains, locus YLR262C, strain YPT6 (second series), active compounds read low 0.998 | S. cerevisiae deletion strains, locus YLR262C, strain YPT6, active compounds read low 0.966 | S. cerevisiae deletion strains, locus YLR268W, strain sec22, active compounds read low 0.991 | S. cerevisiae deletion strains, locus YLR320W, strain mms22, active compounds read low 0.984 | S. cerevisiae deletion strains, locus YLR330W, strain CHS5, active compounds read low 1.02 | S. cerevisiae deletion strains, locus YLR342W, strain FKS1 (second series), active compounds read low 0.995 | S. cerevisiae deletion strains, locus YLR342W, strain FKS1, active compounds read low 0.98 | S. cerevisiae deletion strains, locus YLR357W, strain rsc2, active compounds read low 0.944 | S. cerevisiae deletion strains, locus YLR370C, strain arc18, active compounds read low 0.96 | S. cerevisiae deletion strains, locus YLR371W, strain rom2, active compounds read low 1 | S. cerevisiae deletion strains, locus YLR384C, strain iki3, active compounds read low 0.971 | S. cerevisiae deletion strains, locus YLR418C, strain cdc73, active compounds read low 0.982 | S. cerevisiae deletion strains, locus YML016C, strain PPZ1, active compounds read low 1.01 | S. cerevisiae deletion strains, locus YML032C, strain rad52, active compounds read low 0.992 | S. cerevisiae deletion strains, locus YML120C, strain ndi1, active compounds read low 0.988 | S. cerevisiae deletion strains, locus YML124C, strain tub3, active compounds read low 1 | S. cerevisiae deletion strains, locus YMR058W, strain fet3, active compounds read low 0.97 | S. cerevisiae deletion strains, locus YMR078C, strain ctf18, active compounds read low 0.976 | S. cerevisiae deletion strains, locus YMR125W, strain sto1, active compounds read low 0.967 | S. cerevisiae deletion strains, locus YMR129W, active compounds read low 0.992 | S. cerevisiae deletion strains, locus YMR205C, strain PFK2, active compounds read low 0.983 | S. cerevisiae deletion strains, locus YMR223W, strain ubp8, active compounds read low 0.991 | S. cerevisiae deletion strains, locus YMR231W, strain pep5, active compounds read low 0.965 | S. cerevisiae deletion strains, locus YMR307W, strain GAS1, active compounds read low 1.13 | S. cerevisiae deletion strains, locus YNL067W, strain RPL9B, active compounds read low 1.01 | S. cerevisiae deletion strains, locus YNL071W, strain lat1, active compounds read low 0.98 | S. cerevisiae deletion strains, locus YNL153C, strain GIM3, active compounds read low 1.01 | S. cerevisiae deletion strains, locus YNL183C, strain NPR1, active compounds read low 0.954 | S. cerevisiae deletion strains, locus YNL209W, strain ssb2, active compounds read low 0.98 | S. cerevisiae deletion strains, locus YNL233W, strain BNI4, active compounds read low 1.04 | S. cerevisiae deletion strains, locus YNL248C, strain rpa49, active compounds read low 0.978 | S. cerevisiae deletion strains, locus YNL250W, strain rad50, active compounds read low 1 | S. cerevisiae deletion strains, locus YNL271C, strain bni1, active compounds read low 0.988 | S. cerevisiae deletion strains, locus YNL298W, strain CLA4, active compounds read low 1.01 | S. cerevisiae deletion strains, locus YNL307C, strain MCK1, active compounds read low 0.983 | S. cerevisiae deletion strains, locus YNL322C, strain KRE1 (second series), active compounds read low 0.982 | S. cerevisiae deletion strains, locus YNR049C, strain mso1, active compounds read low 0.979 | S. cerevisiae deletion strains, locus YNR052C, strain pop2, active compounds read low 0.994 | S. cerevisiae deletion strains, locus YOL012C, strain htz1 1.39 | S. cerevisiae deletion strains, locus YOL147C, strain pex11, active compounds read low 0.981 | S. cerevisiae deletion strains, locus YOR001W, strain rrp6, active compounds read low 0.975 | S. cerevisiae deletion strains, locus YOR061W, strain CKA2, active compounds read low 1.03 | S. cerevisiae deletion strains, locus YOR069W, strain VPS5, active compounds read low 1.02 | S. cerevisiae deletion strains, locus YOR070C, strain gyp1, active compounds read low 1.02 | S. cerevisiae deletion strains, locus YOR080W, strain dia2, active compounds read low 0.979 | S. cerevisiae deletion strains, locus YOR083W, strain WHI5, active compounds read low 0.987 | S. cerevisiae deletion strains, locus YOR106W, strain vam3, active compounds read low 0.947 | S. cerevisiae deletion strains, locus YOR136W, strain idh2, active compounds read low 0.992 | S. cerevisiae deletion strains, locus YOR144C, strain elg1, active compounds read low 0.989 | S. cerevisiae deletion strains, locus YOR184W, strain ser1, active compounds read low 0.994 | S. cerevisiae deletion strains, locus YOR231W, strain MKK1, active compounds read low 0.993 | S. cerevisiae deletion strains, locus YOR265W, strain rbl2, active compounds read low 0.98 | S. cerevisiae deletion strains, locus YOR270C, strain vph1, active compounds read low 0.932 | S. cerevisiae deletion strains, locus YOR290C, strain snf2, active compounds read low 0.969 | S. cerevisiae deletion strains, locus YOR316C, strain cot1, active compounds read low 0.986 | S. cerevisiae deletion strains, locus YPL051W, strain arl3, active compounds read low 0.981 | S. cerevisiae deletion strains, locus YPL055C, strain LGE1, active compounds read low 1.04 | S. cerevisiae deletion strains, locus YPL078C, strain atp4, active compounds read low 0.988 | S. cerevisiae deletion strains, locus YPL106C, strain sse1, active compounds read low 0.981 | S. cerevisiae deletion strains, locus YPL240C, strain hsp82, active compounds read low 0.977 | S. cerevisiae deletion strains, locus YPL256C, strain CLN2, active compounds read low 0.99 | S. cerevisiae deletion strains, locus YPR119W, strain clb2, active compounds read low 1.01 | S. cerevisiae deletion strains, locus YPR141C, strain kar3, active compounds read low 1 | S. cerevisiae deletion strains, locus YPR163C, strain tif3, active compounds read low 0.973 | S. cerevisiae deletion strains, locus YPR167C, strain met16, active compounds read low 1.02 | S. cerevisiae deletion strains, strain wtn01, active compounds read low 0.974 | S. cerevisiae strains, strain wild type, active compounds read low 1.02
